# In all, about 320,000 compounds went through this assay and about 2,100 (0.66%) were called active. About 53% were inconclusive and are not listed. Calls come from the whole dose curve; as a rule, active = well fitted inhibition curve with a large enough effect in the signal ratio, with a control signal flat (not every such curve was filed as active); inconclusive = small, poorly fitted or top-dose-only effect, or effect the other way, or a change in a side signal; inactive = flat fitted curve, though single readings scatter; the % refers to the signal ratio. The full list was thinned out, with actives kept by preference.
# Assay: qHTS Assay for Lipid Storage Modulators in Drosophila S3 Cells;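 for cell number change: cells counted by Cell Tracker Red CMTPX staining in the red channel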; for lipid storage change, negative = inhibition: % is set by controls: 0 for no effect and ±100 for the full control effect
# Conditions: BODIPY lipid droplet fluorescence, 18-24 h, cells fed with added oleic acid; cell number change: measured here: cell count max response; series mostly up to 46.1 µM; lipid storage change, negative = inhibition: at the top concentration
# In short: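 Drosophila S3 cells loaded with oleic acid (400 uM, as added) and compounds at several concentrations; lipid droplets imaged by 488-nm laser-scanning cytometry, 500–530 nm intensity and object ratio to cell channel. Percent activity normalized to 20 uM Triacsin C.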
# Potency is the fitted concentration of half-maximal effect.
SMILES,Potency,cell number change [%],outcome,"lipid storage change, negative = inhibition"
CCOCCCNC(=O)c1cc2c(=O)n3cccc(C)c3nc2s1,,22,inactive,
Nc1[nH][nH]c(=O)c1N=Nc1cccc(Cl)c1,,1.25,,26.5% (inactive)
COc1ccccc1CNC(=O)C(=O)NCCC1CCCCN1S(=O)(=O)c1ccc(C)cc1 (stereo not given),,18.8,,26.8% (inactive)
CCn1cc(SCC(=O)NCC2CCCO2)c2ccccc21 (stereo not given),,-11.7,,-5.87% (inactive)
O=[N+]([O-])c1ccc(Oc2ccc(OCc3ccccc3)cc2)nc1,,-9.11,,-0.254% (inactive)
COc1ccccc1NS(=O)(=O)c1ccc2oc(SCc3ccc(F)cc3)nc2c1,,-19.8,,-11.7% (inactive)
CC(C)Nc1ccc(C(CC(N)=O)NC(=O)Cc2ccc(Cl)cc2)cc1[N+](=O)[O-] (stereo not given),,,,-6.83% (inactive)
Cc1cccc(NC(=O)c2c(C)cc(=O)oc2C)n1,8.2 µM (active),-10.1,,
O=C(NNc1cccc(Cl)n1)Nc1ccc(Cl)cc1,,-10.7,inactive,
CC(=O)N1CC2(NC(=O)c3ccccc3N2)c2ccccc21 (stereo not given),,1.06,,-3.02% (inactive)
Cc1ccc(NC(=O)CN2CCN(Cc3ccccc3)CC2)cc1,,,inactive,
CC[N+]1=C(C)C(C)(C)c2cc(C)ccc21,0.231 µM (active),-16.1,,
O=C(CSc1ncnc2ccccc12)Nc1cccc(S(=O)(=O)N2CCOCC2)c1,,,inactive,
CC(=O)NC(Cc1cccc(C)c1)C(=O)NC1CCN(C(=O)NCc2ccccc2)CC1 (stereo not given),,5.24,,-8.97% (inactive)
CCOC(=O)N1CCN(C(=O)/C=C/c2c(C)nn(-c3ccc(F)cc3)c2Cl)CC1,,-7.81,inactive,
Cc1cc(=O)oc2cc(OCC(=O)OCC(=O)N(C)C3CCS(=O)(=O)C3)ccc12 (stereo not given),,7.81,,-5.08% (inactive)
O=c1c2ccccc2c(-c2ccccc2)nn1-c1ccccn1,,,inactive,
CN(C(=O)c1ccc(NC(=O)C2CC=CCC2C(=O)O)cc1)c1ccccc1 (stereo not given),,2.31,,-13.4% (inactive)
CCSc1nnc(NC(=O)Nc2cccc(C)c2)s1,,17,,-12.7% (inactive)
COc1cccc(NC(=O)Cn2nnc(C(=O)NCCc3ccccc3)c2N)c1,20.6 µM (active),2.67,,
Cc1ccc(CN2CCN(CC(C)C)C(CCO)C2)s1 (stereo not given),,20.3,,6.7% (inactive)
CCN(CC)c1nc(-c2ccc(Cl)cc2)cc(C(F)(F)F)c1C#N,,-4.2,,21% (inactive)
O=C(Nc1ccccc1)N1CCN(c2nc3ccccc3s2)CC1,,,inactive,

SMILES,Potency,cell number change [%],outcome,"lipid storage change, negative = inhibition"
CC(C)Oc1cccc(C(=O)C2CCCN(C(=O)c3ccc4c(c3)OCO4)C2)c1 (stereo not given),,-14.4,inactive,
Cc1ccc(NC(=S)N/C(=N/S(=O)(=O)c2ccccc2)c2ccccc2)cc1,,,inactive,
CC(=O)c1ccccc1C(=O)N1CCCC(CNC(=O)c2ccccc2Cl)C1 (stereo not given),,,inactive,
O=C(/C=C/c1ccco1)c1ccc(NC(=O)C23CC4CC(CC(C4)C2)C3)cc1,16.4 µM (active),-23.6,,
Cc1cc(NC(=O)CSCC(=O)Nc2nc3ccc(F)cc3s2)no1,11.6 µM (active),9.73,,
Cc1csc(NC(=O)c2ccc3ccccc3n2)n1,,7.3,,5.76% (inactive)
COc1cccc(NC(=O)CCNC(=O)c2ccccc2Cl)c1,,-13.1,,-15.6% (inactive)
CCOC(=O)C(NC(=O)CC)(Nc1ccccc1)C(F)(F)F (stereo not given),,-9.13,inactive,
CCOC(=O)c1c(NC(=O)c2cccnc2)sc(C(C)=O)c1C,,5.18,,2.48% (inactive)
COc1ccc(CNC(=O)CCNS(=O)(=O)c2ccc3c(c2)oc(=O)n3C)cc1,,,,-3.68% (inactive)
COc1cccc(C2=NOC(C(=O)Nc3ccc(OC)c(OC)c3)C2)c1 (stereo not given),11.6 µM (active),,,
N#Cc1ccc(Cl)cc1NC(=O)CNCc1cccs1,,4.81,inactive,
O=C(CN1C(=O)c2ccccc2C1=O)OCCOCCN=C1NS(=O)(=O)c2ccccc21,,10.2,,10.3% (inactive)
Cc1cc(C(=O)N/N=C/c2ccc(-c3cccc(Cl)c3Cl)o2)n[nH]1,,-7.33,inactive,
Cc1ccc(S(=O)(=O)CCC(=O)OCC(=O)N2CCc3ccccc32)cc1,,-18.3,,-12.7% (inactive)
COc1ccc(NS(=O)(=O)c2ccc(C)c(C(=O)N3CC(C)OC(C)C3)c2)cc1 (stereo not given),,23.9,,12.4% (inactive)
C=C(c1ccccc1)c1ccc(N(C)C)cc1,,1.48,,-3.74% (inactive)
Cc1ccc(NC(=O)c2cn(CCC#N)nc2-c2cccs2)c([N+](=O)[O-])c1,,-4.62,inactive,
Cn1c(SCc2cc(=O)[nH]c(C(C)(C)C)n2)nnc1C(F)(F)F,,-1.02,,10.1% (inactive)
COCCCNC(=O)c1ccccc1-c1cc(C)no1,,-2.62,,14.1% (inactive)
COCCCn1c(=NC(C)=O)c(C#N)cc2c(=O)n3cccc(C)c3nc21,,0.683,inactive,
O=C(CCN1C(=O)/C(=C/c2ccccc2)SC1=S)Nc1ccccn1,,-0.917,,21% (inactive)
Nc1c(C(=O)Nc2ccccc2)sc2nc3c(c(-c4ccco4)c12)CCCC3,,-3.84,,12.6% (inactive)

SMILES,Potency,cell number change [%],outcome,"lipid storage change, negative = inhibition"
COc1ccc(NS(=O)(=O)c2ccc3oc(=O)ccc3c2)cc1,,-11.6,,-5.71% (inactive)
COc1ccc(N2CC(C)Cn3c2nc2c3c(=O)n(CCN3CCOCC3)c(=O)n2C)cc1 (stereo not given),2.06 µM (active),5.05,,
O=C(CN(C(=O)CCC(=O)Nc1nccs1)c1ccc2c(c1)OCO2)NCc1ccccc1,,,inactive,
Cc1ccc(C(=O)CCC(=O)OCc2nnc(-c3ccccc3)o2)cc1,,,inactive,
Cc1ccc(NC(=O)CS(=O)CC(=O)NCCCc2ccccc2)cc1Cl (stereo not given),,,,-6.88% (inactive)
Cc1[nH]n(-c2ccccc2)c(=O)c1N=O,,-9.61,inactive,
COC(=O)CNC(=O)C(NC(=O)c1ccc(Cl)cc1)C(C)C (stereo not given),25.9 µM (active),12.5,,
CN1C/C(=C\c2ccc(N3CCOCC3)cc2)C(=O)/C(=C/c2ccc(N3CCOCC3)cc2)C1,7.31 µM (active),-12.7,,
O=C(CNc1ccc(Br)cc1)c1ccccc1,,-10.1,,1.32% (inactive)
COc1nn(CC(=O)N2N=C(C)CC2(O)C(F)(F)F)cc1[N+](=O)[O-] (stereo not given),,11.8,,7.76% (inactive)
CN(Cc1c(F)cccc1Cl)S(=O)(=O)c1cccs1,5.8 µM (active),-15.8,,
CCOC(=O)C1CCN(C(=O)c2ccc(Oc3cc(Cl)cc(Cl)c3)o2)CC1,,4.65,,4.49% (inactive)
COc1cccc2cc(C(=O)OCc3ccccc3)c(=O)oc12,1.46 µM (active),-24.9,,
COc1ccc(OC2C(=O)N(Cc3ccc(F)cc3)C2c2ccc(OC)c(OC)c2)cc1 (stereo not given),,,,0.24% (inactive)
CC(C)(C)OC(=O)Cn1c(=O)cnc2ccccc21,,6.02,,-0.847% (inactive)
COc1cc(NC(=O)CNc2ccc(Cl)c(S(=O)(=O)N3CCOCC3)c2)cc(OC)c1,,-14.4,inactive,
CC1=C(C(=O)OCc2ccccc2)C(c2cccc([N+](=O)[O-])c2)NC(=O)N1 (stereo not given),,10.6,,5.58% (inactive)
Cc1c(NC(=O)c2ccc(N(C)S(=O)(=O)c3ccccc3)cc2)c(=O)n(-c2ccccc2)n1C,,0.409,,3.31% (inactive)
COc1ccc(/C(C)=N/NC(=O)CNC(=O)/C=C\c2ccco2)cc1,,25.3,,6.78% (inactive)
CN1C(=O)C(O)(CC(=O)/C=C\c2ccc3c(c2)OCO3)c2ccccc21 (stereo not given),0.366 µM (active),-43.9,,
O=C1C(Cl)=C(Nc2ccc3cn[nH]c3c2)C(=O)c2ccccc21,5.8 µM (active),-29.2,,
Cc1cccc(NC(=O)CSc2nnnn2C)n1,,-5.08,,-8.83% (inactive)
Cc1ccc(S(=O)(=O)c2cc3c(=O)n4cccc(C)c4nc3n(CC3CCCO3)c2=N)cc1C (stereo not given),,7.15,,13.5% (inactive)

SMILES,Potency,cell number change [%],outcome,"lipid storage change, negative = inhibition"
COC(=O)c1cc(OC)c(OC)cc1NCC(=O)Nc1ccc(C)cc1,,-5.98,,4.61% (inactive)
O=C(CCC(=O)N(CC(=O)NC1CCCC1)Cc1ccccc1)Nc1nccs1,3.66 µM (active),6.76,,
Cc1nnc(NC(=O)Cn2nc(C)c3ccccc3c2=O)s1,,9.11,,3.77% (inactive)
CCOC(=O)c1sc(N(Cc2ccccc2)C(=O)COC(=O)c2cnccn2)nc1C,,,inactive,
CCSc1nc(-c2ccccc2)nc(C(Cl)Cl)n1,5.17 µM (active),-6.95,,
Cn1c(=O)c2c(nc(NCCCO)n2Cc2cccc(Br)c2)n(C)c1=O,,,inactive,
COc1ccc(S(=O)(=O)NCC(=O)NCc2cc(=O)n(C)c(=O)n2C)cc1C,,10.1,,-0.472% (inactive)
O=S(=O)(c1cccc2nsnc12)N1CCN(C/C=C/c2ccccc2)CC1,,7.87,,24.3% (inactive)
Cc1csc(NC(=O)CSC2=NS(=O)(=O)c3cc(F)ccc3N2)n1,,,,27.8% [at 0.0737 µM] (inactive)
CCOc1ccccc1N1CC(C(=O)Nc2ccccc2N2CCCC2)CC1=O (stereo not given),,,,22.4% (inactive)
Cc1cc(C)n(-c2nnc(C)n2/N=C/c2ccccc2O)n1,18.4 µM (active),-5.58,,
Cc1ccc(CC(=O)Nc2ncc([N+](=O)[O-])s2)cc1,,2.17,,-18.5% (inactive)
CCOC(=O)c1cc(CC)sc1/N=C/c1c(O)ccc2ccccc12,,1.95,,21.6% (inactive)
CCS(=O)(=O)c1ncc(Cl)c(C(=O)Nc2ccc(S(=O)(=O)N3CCCC(C)C3)cc2)n1 (stereo not given),0.146 µM (active),-27.2,,
CCOc1ccc(Nc2cc3n(c(=O)n2)CCc2cc(OC)c(OC)cc2-3)cc1,,-17.4,,-11.1% (inactive)
CN1C(=O)/C(=C/c2ccc(O)c([N+](=O)[O-])c2)N(C)C1=S,,0.447,,3.49% (inactive)
C=CCn1cccc(C(=O)Nc2ccc(Cl)cc2)c1=O,,6.52,,8.12% (inactive)
O=C1c2cccc3cccc(c23)C(=O)N1Nc1ccccc1,,13.9,inactive,
Cn1ccs/c1=N\S(=O)(=O)c1ccc(C(C)(C)C)cc1,16.4 µM (active),-15.3,,
O=C1NCC(COCc2ccco2)O1 (stereo not given),16.4 µM (active),0.961,,
COCCN=c1scc(-c2ccc3c(c2)NC(=O)CO3)n1/N=C(\C)c1ccc(O)cc1,,3.12,,2.86% (inactive)
CCc1ccc(NC(=O)C2=CC(c3cccs3)=NS(=O)(=O)N2C)cc1,20.6 µM (active),,,
NCc1cc2c3c(c1)CCCN3CCC2,,,inactive,
